Drawing on PubChem BioAssay, this text covers growth inhibition, inhibition and outcome for 19 compounds.

The nature of test [1]: antimalarial activity against Dd2 strain (AID 2302;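 active = growth inhibition above 50% at the single 2 µM test dose, taken to imply half-maximal potency below 2 µM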;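 note: 0% = DMSO untreated growth and 100% = chloroquine plus artemisinin killed control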). The note with it: P. falciparum Dd2 in RBCs, LDH growth readout, 72 h; at 2 µM; hits give high values.
Test [2] in a line: HepG2 cytotoxicity, primary screen, cytotoxicity control for P. falciparum antimalarial project, cell-based, ATP luminescence (AID 2303;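 active = inhibition above 50%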;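 note: 0% = DMSO wells and 100% = digitonin-killed cells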). The note with it: HepG2 viability, 24-48 h, at 10 µM, hits give high values.
For test [3], the target named is L-lactate dehydrogenase (Plasmodium falciparum (isolate CDC / Honduras)) (UniProt Q27743). Description: PfLDH activity inhibition – cell lysate, 3D7 strain, counter-screen for P. falciparum growth inhibition project (AID 2304).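 Note: 0% = vehicle and 100% = reference inhibitor.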 The note with it: P. falciparum 3D7 crude extract, LDH APAD/NBT absorbance; at 2 µM; hits give high values. In general terms: The purpose of a counterscreen is to sort out artefacts and off-target activity.
Chain of L-lactate dehydrogenase (Plasmodium falciparum (isolate CDC / Honduras)) (Q27743 whole entry, looked up): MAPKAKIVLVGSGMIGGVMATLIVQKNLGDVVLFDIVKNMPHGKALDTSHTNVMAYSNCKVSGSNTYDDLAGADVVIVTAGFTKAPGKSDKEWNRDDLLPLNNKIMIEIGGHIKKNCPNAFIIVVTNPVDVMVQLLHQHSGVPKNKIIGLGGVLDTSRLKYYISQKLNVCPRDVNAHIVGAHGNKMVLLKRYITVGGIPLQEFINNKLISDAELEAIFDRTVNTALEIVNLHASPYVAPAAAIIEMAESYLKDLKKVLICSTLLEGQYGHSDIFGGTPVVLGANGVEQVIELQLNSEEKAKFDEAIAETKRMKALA

The nature of test [4]: inhibition of 3D7 malaria parasite growth – strain 3D7 (AID 2306).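 Note: 0% = DMSO wells and 100% = chloroquine plus artemisinin control wells.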 To be noted: P. falciparum 3D7 erythrocytic growth, LDH absorbance, 72 h; at 2 µM; hits give high values.
Test [5] addresses Calcium-dependent protein kinase 1 (Plasmodium falciparum (isolate 3D7)) (UniProt P62344). Description: PfCDPK1 kinase inhibitors, biochemical, TCAMS library (AID 1159585; cut-off not given, nearly all actives have IC50 up to about 0.98 µM;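 note: inhibitors leave more ATP so luminescence rises with inhibition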). The note with it: recombinant PfCDPK1, Kinase-Glo ATP depletion luminescence. Background: Kinase-Glo reads ATP consumption through a luciferase reaction.
Test [6] concerns the target Plasmodium falciparum protein kinase 6 (PK6, PF3D7_1337100) (UniProt Q8IDW1). Description: PfPK6 kinase inhibitors, biochemical, TCAMS library (AID 1159586). The note with it: recombinant PfPK6, Kinase-Glo ATP depletion luminescence.
The target of test [7] is Protein kinase 7 (PK7), Plasmodium falciparum 3D7 (PF3D7_0213400) (UniProt Q7YTF7). Description: inhibition of Plasmodium PK7 catalytic activity – biochemical, TCAMS antimalarial set, Kinase-Glo luminescence (AID 1159587). To be noted: recombinant PfPK7, Kinase-Glo ATP depletion luminescence.
Chain of Protein kinase 7 (PK7), Plasmodium falciparum 3D7 (PF3D7_0213400) (Q7YTF7 1-343): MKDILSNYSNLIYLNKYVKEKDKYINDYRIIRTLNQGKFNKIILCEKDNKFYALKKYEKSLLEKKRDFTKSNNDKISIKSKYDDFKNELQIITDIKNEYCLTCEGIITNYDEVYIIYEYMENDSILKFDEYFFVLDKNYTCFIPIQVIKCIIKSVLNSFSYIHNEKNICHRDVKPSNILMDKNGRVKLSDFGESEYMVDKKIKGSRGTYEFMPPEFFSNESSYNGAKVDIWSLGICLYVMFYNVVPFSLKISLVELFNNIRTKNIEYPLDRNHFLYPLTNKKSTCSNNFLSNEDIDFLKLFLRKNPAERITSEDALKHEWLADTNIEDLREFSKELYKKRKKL
In test [8] the target is Calcium-dependent protein kinase 4 (Plasmodium falciparum (isolate 3D7)) (UniProt Q8IBS5). Description: PfCDPK4 kinase inhibitors, biochemical, TCAMS library (AID 1159588; cut-off not given, nearly all actives have IC50 up to about 0.91 µM). The note with it: recombinant PfCDPK4, Kinase-Glo ATP depletion luminescence.
Chain of Calcium-dependent protein kinase 4 (Plasmodium falciparum (isolate 3D7)) (Q8IBS5 whole entry, looked up): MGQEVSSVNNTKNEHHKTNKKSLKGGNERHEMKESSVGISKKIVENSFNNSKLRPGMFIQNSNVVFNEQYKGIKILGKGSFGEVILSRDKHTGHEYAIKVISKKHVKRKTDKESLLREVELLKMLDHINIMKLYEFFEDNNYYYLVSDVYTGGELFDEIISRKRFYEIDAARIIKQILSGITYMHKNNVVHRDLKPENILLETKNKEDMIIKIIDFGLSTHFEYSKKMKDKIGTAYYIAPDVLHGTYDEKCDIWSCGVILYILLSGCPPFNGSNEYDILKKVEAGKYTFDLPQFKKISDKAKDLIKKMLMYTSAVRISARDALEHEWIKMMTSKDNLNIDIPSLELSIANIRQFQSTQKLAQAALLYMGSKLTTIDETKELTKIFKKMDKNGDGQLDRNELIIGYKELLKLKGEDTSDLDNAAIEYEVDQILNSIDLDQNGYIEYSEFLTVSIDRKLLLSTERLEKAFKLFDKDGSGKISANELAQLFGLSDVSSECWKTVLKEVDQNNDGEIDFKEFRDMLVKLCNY

A number with no mark means an inactive call. For some assays here: Entries with a potency or affinity are not part of this list. The source made the active and inactive calls. Unless noted, the rule behind the calls is not given here.

Chain of Calcium-dependent protein kinase 1 (Plasmodium falciparum (isolate 3D7)) (P62344 whole entry, looked up): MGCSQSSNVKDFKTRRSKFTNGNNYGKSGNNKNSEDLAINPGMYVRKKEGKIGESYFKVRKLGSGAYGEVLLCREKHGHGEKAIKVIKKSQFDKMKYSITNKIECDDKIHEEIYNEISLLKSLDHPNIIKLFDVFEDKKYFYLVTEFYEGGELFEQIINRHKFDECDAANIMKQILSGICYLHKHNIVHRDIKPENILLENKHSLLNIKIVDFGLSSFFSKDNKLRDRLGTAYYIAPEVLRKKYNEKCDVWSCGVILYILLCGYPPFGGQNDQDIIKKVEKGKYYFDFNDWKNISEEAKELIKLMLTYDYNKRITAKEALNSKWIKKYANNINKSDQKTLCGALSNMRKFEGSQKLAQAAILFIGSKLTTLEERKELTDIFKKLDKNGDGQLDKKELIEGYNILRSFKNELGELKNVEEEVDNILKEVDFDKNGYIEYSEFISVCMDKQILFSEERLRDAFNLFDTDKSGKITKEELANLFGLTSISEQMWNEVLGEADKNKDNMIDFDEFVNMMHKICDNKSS
Chain of Plasmodium falciparum protein kinase 6 (PK6, PF3D7_1337100) (Q8IDW1 1-305): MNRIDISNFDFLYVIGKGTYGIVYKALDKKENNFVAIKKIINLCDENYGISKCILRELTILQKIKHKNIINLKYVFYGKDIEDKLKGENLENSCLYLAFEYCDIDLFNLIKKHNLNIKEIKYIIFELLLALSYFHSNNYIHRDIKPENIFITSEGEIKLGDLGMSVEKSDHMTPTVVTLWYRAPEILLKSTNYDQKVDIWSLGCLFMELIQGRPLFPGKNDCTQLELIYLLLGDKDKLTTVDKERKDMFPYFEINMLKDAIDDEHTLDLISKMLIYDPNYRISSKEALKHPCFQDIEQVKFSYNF

Turning to `CC(=O)c1ccc(O)c(CC(O)CO)c1` (configuration not stated), the growth inhibition in test [1] is -1%; in test [4] it was 100% (active). Besides, the inhibition was 3% in test [2] and 4% in test [3]. The result in test [5], in test [6], in test [7] and in test [8] was inactive.

Regarding `CCC(C)NC(=O)CN1CN(c2ccccc2)C2(CCN(C(=O)c3ccc4ccccc4c3)CC2)C1=O` (configuration not stated), the growth inhibition in test [1] was 78% (active); in test [4], 95% (active). Moreover, the inhibition in test [2] was -6%; in test [3], -2%. Moreover, the result in test [5], in test [6], in test [7] and in test [8] was inactive.

On to `Cc1cccc2[nH]c(-c3cccc(-c4cccc(NC(=O)Nc5ccsc5)c4)c3)nc12`, for which the results for the growth inhibition in test [1] and in test [4] were 41% and 102% (active), respectively. Besides, the inhibition is 15% in test [2] and -3% in test [3]. Besides, the result in test [5], in test [6], in test [7] and in test [8] was inactive.

Consider `C#Cc1cccc(NC(=O)[C@H](CC2CCCCC2)Nc2ccc(C#N)c3ccccc23)c1`, for which the growth inhibition in test [1] is 99% (active); in test [4], 100% (active). In addition, the inhibition in test [2] was 48%; in test [3], -1%. In addition, the result in test [5], in test [6], in test [7] and in test [8] was inactive.

Take `O=c1cc(NCCCCNCc2cccc(Cl)c2)[nH]c2ccccc12`: the values for the growth inhibition in test [1] and in test [4] were 41% and 98% (active), respectively. Moreover, the results for the inhibition in test [2] and in test [3] were 2% and -3%, respectively. Further, the result in test [5], in test [6], in test [7] and in test [8] was inactive.

`O=C1CSc2ccc(CNC3CCN(CCc4c(F)cnc5ccc(F)cc45)CC3)nc2N1`: the growth inhibition was 16% in test [1] and 97% (active) in test [4]. Also, the inhibition is 13% in test [2] and 1% in test [3]. In addition, the result in test [5], in test [6], in test [7] and in test [8] was inactive.

For the compound `CN1CCC(NCc2cccc(-c3ccc(S(=O)(=O)NCCc4ccccn4)cc3)c2)CC1`, the growth inhibition in test [1] is 1%; in test [4], 95% (active). Besides, the inhibition in test [2] is 10%; in test [3] it was -1%. For the same compound, the outcome in test [5], in test [6], in test [7] and in test [8] was inactive.

In the case of `CCN(CC)S(=O)(=O)c1ccc(CCOCCCCCNCC(O)c2cc(Cl)c(N)c(Cl)c2)s1` (configuration not stated), the growth inhibition is 80% (active) in test [1] and 96% (active) in test [4]. Also, the inhibition in test [2] is 35%; in test [3], -10%. The outcome in test [5], in test [6], in test [7] and in test [8] was inactive.

`CN(C)c1ccc(-c2nc3ccc(N)cc3[nH]2)cc1`: the growth inhibition in test [1] is 97% (active); in test [4] it was 102% (active). Further, the inhibition in test [2] is 1%; in test [3], -1%. Also, the outcome in test [5], in test [6], in test [7] and in test [8] was inactive.

Consider `OC1CCCN(Cc2cccc(-c3ccc(-c4nc5ccccc5[nH]4)cc3)c2)C1` (configuration not stated), for which the growth inhibition is 16% in test [1] and 85% (active) in test [4]. Further, the inhibition in test [2] was 25%; in test [3], -2%. For the same compound, the result in test [5], in test [6], in test [7] and in test [8] was inactive.

With `Cc1ccc(NC(=O)c2cccc(CN3CCCN(Cc4cccc(O)c4)CC3)c2)cc1C`, the growth inhibition in test [1] was 31%; in test [4] it was 95% (active). For the same compound, the inhibition was 19% in test [2] and 1% in test [3]. Besides, the outcome in test [5], in test [6], in test [7] and in test [8] was inactive.

On to `CC(=O)Nc1nc(C(=O)Nc2cccc(-c3cccc(-c4nc5c(C)cccc5[nH]4)c3)c2)cs1`, for which the growth inhibition in test [1] was 94% (active); in test [4], 101% (active). For the same compound, the inhibition in test [2] was 28%; in test [3], -2%. The result in test [5], in test [6], in test [7] and in test [8] was inactive.

In the case of `Cc1cccc2[nH]c(-c3cccc(-c4ccc(CNCCc5ccncc5)cc4)c3)nc12`, the growth inhibition in test [1] and in test [4] was 100% (active) throughout. Besides, the figures for the inhibition in test [2] and in test [3] were 40% and -2%, respectively. Further, the outcome in test [5], in test [6], in test [7] and in test [8] was inactive.

With `CCOc1cc(C(=O)N[C@@H](Cc2ccccc2)[C@H](O)CNC(C)(C)c2cccc(OC)c2)cc(N2CCCS2(=O)=O)c1`, the growth inhibition in test [1] and in test [4] was 99% (active) in each case. In addition, the inhibition in test [2] is -5%; in test [3] it was -3%. For the same compound, the outcome in test [5], in test [6], in test [7] and in test [8] was inactive.

For `O=C(NCc1ccc(Cl)c(Cl)c1)c1ccc(-c2nc3cc(F)c(F)cc3[nH]2)cc1`, the figures for the growth inhibition in test [1] and in test [4] were 12% and 81% (active), respectively. The inhibition in test [2] and in test [3] was -2% throughout. For the same compound, the result in test [5], in test [6], in test [7] and in test [8] was inactive.

For the compound `N#CCCN1CCN(Cc2cccc(-c3ccc(-c4nc5ccc(C(F)(F)F)cc5[nH]4)cc3)c2)CC1`, the values for the growth inhibition in test [1] and in test [4] were 63% (active) and 101% (active), respectively. For the same compound, the inhibition is 23% in test [2] and 4% in test [3]. The result in test [5], in test [6], in test [7] and in test [8] was inactive.

Consider `c1ccc(CN2CCN(CCNc3c4ccccc4nc4ccccc34)CC2)cc1`, for which the growth inhibition in test [1] is 97% (active); in test [4], 100% (active). Moreover, the inhibition is 44% in test [2] and 9% in test [3]. The outcome in test [5], in test [6], in test [7] and in test [8] was inactive.

As for `CN1CCC(C(=O)Nc2cccc(-c3ccc(-c4nc5ccc(C(F)(F)F)cc5[nH]4)cc3)c2)CC1`, the growth inhibition in test [1] is 99% (active); in test [4], 100% (active). Also, the inhibition in test [2] is 38%; in test [3], -4%. Also, the result in test [5], in test [6], in test [7] and in test [8] was inactive.

`Cc1cc(C)c2nc(N3CCC(C(=O)NCCCN4CCC(N5CCCCC5)CC4)CC3)sc2c1`: the growth inhibition in test [1] is 34%; in test [4], 99% (active). The inhibition in test [2] was 99% (active); in test [3] it was -5%. Besides, the result in test [5], in test [6], in test [7] and in test [8] was inactive.

Broadly, the inhibition is the change of the read-out against control, counted positive when it falls.
